Consider 58 compounds from PubChem BioAssay AID1224865 (Sanford-Burnham Center for Chemical Genomics, 2016).

Molecules are shown by their SMILES. About 1,100 (0.31%) of roughly 360,000 compounds were called active. The sample as a whole holds a higher share of actives than the screen did. Values without a mark were called inactive. No stated cut-off is given here; in the data, active means activity change above about 30% (passing the limit was not always enough); inactive means the rest.

For the test, the target named is Hepatocyte nuclear factor 4-alpha (Homo sapiens) (UniProt P41235). The test is described as follows: HNF4-alpha DNA association modulation – biochemical, fluorescence polarization, FITC-DNA, primary screen (AID 1224865). Conditions: HNF4a-FITC DNA binding, 1 h, at 10 µM, stronger effect = higher value. (In fluorescence polarisation assays a small probe gives low polarisation when free and higher when bound to something large.)
Sequence of Hepatocyte nuclear factor 4-alpha (Homo sapiens) (P41235 whole entry, looked up): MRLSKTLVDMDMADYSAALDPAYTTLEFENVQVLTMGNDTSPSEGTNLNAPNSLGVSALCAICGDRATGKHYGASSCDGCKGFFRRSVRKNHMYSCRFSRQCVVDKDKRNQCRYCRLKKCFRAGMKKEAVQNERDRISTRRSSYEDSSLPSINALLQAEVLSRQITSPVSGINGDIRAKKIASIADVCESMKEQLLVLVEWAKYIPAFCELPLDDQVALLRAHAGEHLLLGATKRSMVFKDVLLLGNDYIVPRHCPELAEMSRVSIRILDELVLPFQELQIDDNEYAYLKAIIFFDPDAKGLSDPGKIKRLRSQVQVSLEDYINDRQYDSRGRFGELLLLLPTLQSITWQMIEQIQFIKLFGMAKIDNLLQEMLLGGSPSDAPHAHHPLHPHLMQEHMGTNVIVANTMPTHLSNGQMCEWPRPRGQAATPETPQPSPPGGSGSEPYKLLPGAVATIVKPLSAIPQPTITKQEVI
As to `O=C(CCCn1c(=O)c2sccc2n(CC(=O)NCC2CCCO2)c1=O)NCc1ccco1` (stereo not drawn), the activity change was -1.63%.
The result for `CSc1ccc(C#N)cc1NC(=O)c1ccc(Cl)cc1` reads 2.01%; that for `Cn1cccc1/C=C1\SC(=S)N(NC(=O)c2ccc(Cl)cc2)C1=O`, 74.6% (active).
The result for `CC/C(=C(/c1ccccc1)c1ccc(OCC[N+](C)(C)C)cc1)c1ccccc1` reads 7.53%; that for `CC1=CC2=NC(=O)/C(=C/c3coc4ccccc4c3=O)C(=N)N2O1`, 6.6%.
Regarding `NC(CSC(c1ccccc1)(c1ccccc1)c1ccc(-c2ccccc2)cc1)C(=O)O` (stereo not drawn), the activity change was -4.58%.
The result for `CCCCc1nccn1CCn1ccnc1CCCC` reads -1.42%; that for `COC(=O)c1cccc(N(CC(=O)NCC2CCCO2)C(=O)CCC(=O)Nc2cc(C)on2)c1` (stereo not drawn), 2.32%; that for `COc1ccc(Nc2cc(Sc3ccc(OC)cc3)ncn2)cc1`, 7.05%.
The result for `COc1cc(=O)[nH]c(=O)n1C(=O)Cc1ccccc1` reads 2.22%.
Consider `Cc1ccc(-c2csc(NC(=O)Cn3[nH]c(=O)c4ccccc4c3=O)n2)cc1`, for which the activity change was 50% (active).
The result for `COc1ccc(CNC(=O)CN(Cc2ccc(Cl)cc2)S(C)(=O)=O)cc1` reads 1.96%; that for `CCCCCCCNc1nc(Cl)nc(NCCO)n1`, 1.28%.
In the case of `C#CCOCCOCCOCCNc1nc(N2CCN(C(=O)C([C@@H](C)O)n3cc([C@@H](N)CCCCN)nn3)CC2)nc(N2CCN(C(=O)[C@H](CCCCN)n3cc(CN)nn3)CC2)n1` (stereo partly drawn), the activity change is 59.9% (active).
Next, `COc1ccc(/C=C(\NC(=O)c2ccccc2)C(=O)NCCN2CCOCC2)cc1OC`: -1.85%; `Cc1ccccc1OCCOc1ccc([N+](=O)[O-])cc1/C=N/n1cnnc1`: 0.85%.
The result for `Cc1c(C(=O)NCCN2C(=O)S/C(=C\c3cccs3)C2=O)cccc1[N+](=O)[O-]` reads -0.17%; that for `COC(=O)c1c(NC(=O)CN2CCN(S(=O)(=O)c3ccccc3[N+](=O)[O-])CC2)sc2c1CCC(C)C2` (stereo not drawn), 0.7%; that for `CCN(CC(=O)NCc1cccs1)C(=O)/C=C/c1ccc(C)cc1`, 0.98%.
Next, `CCn1c(/C=C/c2ccc([N+](=O)[O-])o2)nc2ccccc2c1=O`: 92.1% (active); `Cc1cc(C)n2nc(C(=O)Nc3cccc(S(=O)(=O)N4CCOCC4)c3)nc2n1`: -1.39%.
`O=C(COC(=O)c1ccc(F)c(S(=O)(=O)N2CCOCC2)c1)NCc1ccc2c(c1)OCO2`: the activity change was 2.9%.
Next, `O=C(OC(C(=O)NC1CCCC1)c1ccc(F)cc1)c1ccno1` (stereo not drawn): -0.09%; `COC(=O)CSc1ccc2nnc(CCNS(=O)(=O)c3ccc(C)cc3)n2n1`: -1.91%; `COc1cc(C=NC2CCCCC2)ccc1O`: 1.88%.
The result for `CC(C)CC(=O)Nc1ccc(Cc2ccncc2)cc1` reads 1.88%; that for `NNc1cccc(C=Cc2ccccc2)cc1=O`, 37.5% (active); that for `Cc1cccc(C)c1NC(=O)C(c1cccc2ccccc12)n1c(=O)c(-c2ccco2)nc2ccccc21` (stereo not drawn), 32.4%.
The result for `O=C(O)c1ccc(N/N=C/c2ccc3ncccc3c2)cc1` reads -1.15%; that for `O=C(Cn1nnc(-c2ccc(CN3CCOCC3)cc2)n1)NC1CCCCC1`, 4.12%.
For `CCOc1ccc(/C=C(/NC(=O)c2ccccc2)C(=O)NCCC(=O)O)cc1`, the activity change was 1.05%.
The result for `Clc1cccc(Cc2c(-c3cccc(Cl)c3)nc3ccc(Cl)cn23)c1` reads 8.89%; that for `Cc1ccc(CNC(=O)c2ccc(CS(=O)Cc3cccc(Cl)c3)o2)cc1` (stereo not drawn), 1.72%.
The result for `O=[N+]([O-])c1ccc(COc2ccccc2CN2CCOCC2)cc1` reads 4.14%.
Next, `Cc1ccc(CSCC2Nc3ccc(C(=O)N4CCN(c5ccc(F)cc5)CC4)cc3NC2=O)cc1` (stereo not drawn): 37.8% (active); `CC(NC(=O)C(C)(C)C)C(c1cccs1)N1CCN(Cc2ccccc2)CC1` (stereo not drawn): -1.5%; `CC(=O)Nc1ccc(S(=O)(=O)N2CCC(C(=O)NC3CC3)CC2)cc1`: -2.11%.
With `COc1cccc(OC)c1C(=O)Nc1ccc(Cc2ccncc2)cc1`, the activity change is 41.2% (active).
Next, `Cc1ccn2c(c1)nc(=O)c1cc(S(=O)(=O)N3CCC(C)CC3)ccc12`: 4.48%.
The result for `Cc1nc(SCC(=O)N2CC(=O)Nc3ccccc32)c2c(C)c(C)sc2n1` reads -0.27%; that for `Cc1ccc(CC2S/C(=C(/C#N)C(=O)N3CCOCC3)N(c3ccccc3)C2=O)cc1` (stereo not drawn), 0.2%.
Next, `CC[n+]1cc(C)ccc1/C=C/c1ccc(N(C)C)cc1`: 76.1% (active); `Cc1ccc2nc(-c3cccnc3)c(NC3CCCC3)n2c1`: 6.3%; `COc1ccc(C(C)=O)cc1COC(=O)Cn1cnc2ccccc2c1=O`: 3.19%.
For the compound `COc1ccc(C(=O)N2CCCCC2c2cc(C(=O)Nc3ccc(F)c(Cl)c3)no2)cc1` (stereo not drawn), the activity change was -0.55%.
Take `O=C(COC(=O)Cc1ccccc1F)NNC(=O)c1ccc(Cl)cc1`: the activity change was -2.29%.
The result for `N/C(=N\S(=O)(=O)c1ccc(Cl)cc1)N1CCOCC1` reads 4.34%; that for `O=C(Nc1ccncc1)c1cc(-c2ccccn2)nc2ccc(Br)cc12`, 43.9% (active); that for `COc1ccccc1CNC(=O)c1ccc(N(C)S(=O)(=O)c2ccc(C)cc2)cc1`, 0.49%.
Turning to `CC(C)c1ccc(Nc2nnc(SCC(=O)c3nnc(-c4ccccc4)o3)s2)cc1`, the activity change is 7.36%.
For `COc1ccc(CCNC(=O)C(=O)NCC2OCCN2S(=O)(=O)c2cccs2)cc1OC` (stereo not drawn), the activity change is 5.44%.
Consider `CCc1ccc2oc(=O)cc(CN3CCCCC3C)c2c1` (stereo not drawn), for which the activity change was 39.9% (active).
Next, `O=C(CCc1nnc2ccc(NCCCN3CCCC3=O)nn12)NCc1ccccc1Cl`: 1.08%; `CC(=O)N1C(=O)/C(=C2\SC(=S)N(NC(=O)c3ccc(O)cc3)C2=O)c2ccccc21`: -1.57%.
Regarding `O=C(NCc1ccncc1)c1cccc(NS(=O)(=O)c2ccc(F)c(F)c2)c1`, the activity change is -3.8%.
Next, `Cc1cccn2c(=O)c(/C=C3\SC(=S)N(CC(C)C)C3=O)c(NCCCOC(C)C)nc12`: 82.9% (active).
As to `CCCCOC(=O)Nc1nnc(CC(=O)NCc2ccccc2)s1`, the activity change was -1.39%.
The result for `O=C(Cn1[nH]c(=O)c2ccccc2c1=O)Nc1cccc(-c2nnc3n2CCCCC3)c1` reads 1.84%.
